We go through ten compounds from PubChem BioAssay (EPA / NIEHS).

Inconclusive results are not listed. Calls of active or inactive are those of the source. The calls were made as follows: active = hit-call score of the fitted dose curve at least 0.9, where 1 is the maximum; inconclusive = response in the unintended direction; inactive = score below 0.9.

Chain of human Caspase 2 (CASP2), CASP2 (gene 835) (P42575 whole entry, looked up): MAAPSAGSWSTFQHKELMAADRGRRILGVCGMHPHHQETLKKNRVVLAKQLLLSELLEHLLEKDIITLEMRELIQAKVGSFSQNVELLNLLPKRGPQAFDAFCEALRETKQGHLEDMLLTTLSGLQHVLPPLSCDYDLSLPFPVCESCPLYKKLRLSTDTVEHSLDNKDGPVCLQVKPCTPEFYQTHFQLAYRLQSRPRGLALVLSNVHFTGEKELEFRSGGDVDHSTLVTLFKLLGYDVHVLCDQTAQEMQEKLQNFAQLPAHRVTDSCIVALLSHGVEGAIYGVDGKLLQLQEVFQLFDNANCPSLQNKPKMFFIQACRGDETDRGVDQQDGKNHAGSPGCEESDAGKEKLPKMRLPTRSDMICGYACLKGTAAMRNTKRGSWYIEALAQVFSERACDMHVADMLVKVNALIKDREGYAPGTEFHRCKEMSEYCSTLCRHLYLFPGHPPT
Chain of human AKT serine/threonine Kinase 1 (AKT1), AKT1 (gene 207) (P31749 whole entry, looked up): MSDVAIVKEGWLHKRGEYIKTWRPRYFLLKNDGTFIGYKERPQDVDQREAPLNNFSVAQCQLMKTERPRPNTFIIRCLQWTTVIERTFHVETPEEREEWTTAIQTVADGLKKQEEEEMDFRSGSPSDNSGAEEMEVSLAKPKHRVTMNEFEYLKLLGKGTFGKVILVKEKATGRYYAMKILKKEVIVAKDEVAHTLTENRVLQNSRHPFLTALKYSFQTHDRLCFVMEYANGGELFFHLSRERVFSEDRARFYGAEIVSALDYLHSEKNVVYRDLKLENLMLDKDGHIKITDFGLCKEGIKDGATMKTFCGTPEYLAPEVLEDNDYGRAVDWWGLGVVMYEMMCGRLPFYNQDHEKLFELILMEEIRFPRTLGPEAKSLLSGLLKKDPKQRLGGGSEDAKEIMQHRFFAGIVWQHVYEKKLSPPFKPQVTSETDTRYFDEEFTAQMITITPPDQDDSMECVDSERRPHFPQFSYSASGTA

One test concerns the target human Caspase 2 (CASP2), CASP2 (gene 835) (UniProt P42575). Description: NVS_ENZ_hCASP2: NovaScreen (NVS) Enzymatic Assay for human Caspase 2 (CASP2) (AID 2283135). In short, it runs like this: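 E. coli-expressed enzyme in a cell-free protease assay, fluorescence read 1 h after dosing. Compounds at 25 uM in duplicate, with concentration-response up to 50 uM for hits; loss of signal against DMSO baseline.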
Regarding `CC(Cl)(Cl)C(=O)O`, the outcome was inactive.
Still for that read-out and setting: next, `COCCOCCO`: “inactive”.
Still for that read-out and setting: under `CCCCN(CCCC)SN(C)C(=O)Oc1cccc2c1OC(C)(C)C2` stands “inactive”; under `CCOP(=S)(OCC)SCSCC`, “inactive”.

The next test has as its target human AKT serine/threonine Kinase 1 (AKT1), AKT1 (gene 207) (UniProt P31749). In words: NVS_ENZ_hAKT1: NovaScreen (NVS) Enzymatic Assay for human AKT serine/threonine Kinase 1 (AKT1) (AID 2283138). In outline:
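Cell-free recombinant enzyme with substrate; activity read by fluorescence intensity after electrophoretic mobility shift separating substrate from product, 1 h after dosing. Single-concentration duplicates at 25 uM, then singleton concentration-response up to 50 uM; loss of signal versus DMSO.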
Take `Cc1cccc(N)c1`: the call was inactive.
Still for that read-out and setting: next, `CCOP(=S)(OCC)SCSCC`: “inactive”; `CC(C)(C)OOC(C)(C)C`: “inactive”; `CCOP(=S)(Oc1ccc([N+](=O)[O-])cc1)c1ccccc1` (stereo unspecified): “inactive”.

A further test deals with human Beta-secretase (BACE), BACE1 (gene 23621) (UniProt P56817). Description: NVS_ENZ_hBACE: NovaScreen (NVS) Enzymatic Assay for human Beta-secretase (BACE) (AID 2283140).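 Also: hits are inhibitors that reduce fluorescent substrate signal versus DMSO.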 In short, it runs like this: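 Cell-free fluorescence-intensity assay of recombinant BACE1 expressed in SF9 cells, read 1 hour after dosing. Loss of signal indicates reduced protease activity, fitted relative to DMSO negative control. Primary screen at 25 uM in duplicate; actives followed in concentration series.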
Chain of human Beta-secretase (BACE), BACE1 (gene 23621) (P56817 whole entry, looked up): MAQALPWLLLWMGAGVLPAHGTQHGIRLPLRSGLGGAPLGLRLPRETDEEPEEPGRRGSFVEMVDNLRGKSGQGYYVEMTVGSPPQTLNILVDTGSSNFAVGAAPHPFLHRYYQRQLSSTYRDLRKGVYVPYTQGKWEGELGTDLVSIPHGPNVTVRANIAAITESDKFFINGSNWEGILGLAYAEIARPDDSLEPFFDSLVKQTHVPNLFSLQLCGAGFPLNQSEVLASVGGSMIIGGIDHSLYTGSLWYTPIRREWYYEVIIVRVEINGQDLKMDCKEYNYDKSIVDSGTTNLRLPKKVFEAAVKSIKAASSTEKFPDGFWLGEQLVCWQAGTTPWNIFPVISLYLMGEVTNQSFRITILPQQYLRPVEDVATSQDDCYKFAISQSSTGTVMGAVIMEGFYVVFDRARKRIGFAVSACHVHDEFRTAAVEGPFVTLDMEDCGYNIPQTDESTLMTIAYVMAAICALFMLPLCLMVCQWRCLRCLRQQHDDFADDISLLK
With `NNC(N)=S`, the compound was classed as inactive.
As to `CCCN(CCC)c1c([N+](=O)[O-])cc(C(C)C)cc1[N+](=O)[O-]`, the call was inactive.
On to `O=P(OCC(Br)CBr)(OCC(Br)CBr)OCC(Br)CBr` (stereo unspecified), for which the concentration at half-maximal activity (AC50) (in general, the midpoint of the concentration-response curve, whichever way the signal moves) is 14.3 µM (active).
